Measurements from PubChem BioAssay AID2267 (National Center for Advancing Translational Sciences (NCATS), 2010).
The other results are listed elsewhere or left out. Records with an inconclusive call do not appear. Calls of active or inactive are those of the source. Calls follow the shape of the dose curve; as a rule, active = well fitted inhibition curve with a large enough effect; inconclusive = small, poorly fitted or top-dose-only effect, or effect the other way; inactive = flat fitted curve, though single readings scatter.

Each molecule was assayed against Pyruvate kinase PKM (Homo sapiens) (UniProt P14618) (assay: Secondary assay for Inhibitors of Human Pyruvate Kinase M2 isoform). Settings: purified hPK-M2, LDH-coupled NADH fluorescence kinetic.
Sequence of Pyruvate kinase PKM (Homo sapiens) (P14618 whole entry, looked up, canonical isoform): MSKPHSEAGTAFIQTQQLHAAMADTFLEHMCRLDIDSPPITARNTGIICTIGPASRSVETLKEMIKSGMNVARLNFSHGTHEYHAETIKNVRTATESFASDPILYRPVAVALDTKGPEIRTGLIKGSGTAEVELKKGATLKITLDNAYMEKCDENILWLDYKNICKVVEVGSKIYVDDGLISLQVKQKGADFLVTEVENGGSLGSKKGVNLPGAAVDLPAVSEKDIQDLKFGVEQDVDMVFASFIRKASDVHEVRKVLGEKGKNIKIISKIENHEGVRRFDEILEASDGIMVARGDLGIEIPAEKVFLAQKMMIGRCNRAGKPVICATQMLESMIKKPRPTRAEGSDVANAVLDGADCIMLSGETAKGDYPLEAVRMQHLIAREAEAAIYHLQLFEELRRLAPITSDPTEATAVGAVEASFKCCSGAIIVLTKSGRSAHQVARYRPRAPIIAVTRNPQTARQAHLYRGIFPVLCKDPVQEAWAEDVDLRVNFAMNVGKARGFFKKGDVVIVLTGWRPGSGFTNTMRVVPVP
From the text: NIH Chemical Genomics Center [NCGC] Matthew G. Vander Heiden, M.D., Ph.D. [Harvard Medical School, 77 Avenue Louis Pasteur, Boston, MA 02115] MLPCN Grant: 1 R03 MH085679-01 NCGC Assay Overview: Human pyruvate kinase muscle 2 (hPK-M2)enzyme was supplied as a highly purified (>95% pure) preparation from Harvard Medical School and a secondary assay was used to evaluate compounds. This assay couples the formation of pyruvate from hPK-M2 using lactate dehydrogenase (LDH) and NADH. The depletion of NADH is followed in a fluorescent-based kinetic assay that follows the formation of pyruvate to lactate, as catalyzed LDH (described by Hannaert et al., 2002)1 Pyruvate kinase substrates, PEP and ADP, were present in the assay at 0.1 mM and 4 mM respectively. In this kinetic assay initial rates were determined by following the fluorescence of NADH depletion.
NCGC Assay Protocol Summary: Three uL of substrate mix (final concentration, 50 mM Tris-Cl pH 8.0, 200 mM KCl, 15 mM MgCl2, 0.1 mM PEP, 4.0 mM ADP, and 0.2 mM NADH) was dispensed into black-solid 1536 well plates. 23 nL of compounds were delivered by a pin tool and 1 uL of enzyme mix (final concentrations, 10 nM hPK-M2 and 1 uM of LDH) was added. Plates were immediately placed in ViewLux (Perkin Elmer) and NADH fluorescence was determined at 30 second exposure intervals for between 3 and 6 minutes. Data were normalized to the basal signal.
In the case of `Cc1ccc(-c2nc3ccccn3c2Nc2ccc(F)cc2)o1`, the Potency is reported as 7.3 µM (active).
